# Experimental data from PubChem BioAssay (Tox21).
# Inconclusive results are not listed. Values without a mark were called inactive. Calls of active or inactive are those of the source. The call rests on the fitted dose curve; in most records, active means well fitted inhibition curve with a large enough effect in the repeat runs; inconclusive means weak or mixed curves, or effect the other way; inactive means no such curve, though single readings can be large or run the other way.
# Experiment: qHTS assay to identify small molecule antagonists of the retinoic acid receptor (RAR) signaling pathway (AID 1159552; further: nearly all actives have a fitted effect of over 50% in size)
# Conditions: C3RL4 RARE luciferase reporter, retinol-stimulated, 6 h; series mostly up to 92.4 µM; activity, negative = inhibition: at the top concentration
# Source text: National Center for Advancing Translational Sciences [NCATS]
# NIH Chemical Genomics Center [NCGC]
# U.S. Environmental Protection Agency [EPA]
# National Institutes of Environmental Health Sciences [NIEHS]
# National Toxicology Program [NTP]
# U.S. Food and Drug Administration [FDA]
# All-trans Retinoic acid (atRA) is the potent natural metabolite of retinol and plays an important role in normal embryonic development and maintenance of cellular phenotype in adult animals. atRA is the activating ligand for the retinoic acid receptors (RARs) which form heterodimers with retinoid X receptors (RXRs) on the retinoic acid response element (RARE). Through activation of the RAR/RXRs nuclear receptors, atRA regulates the transcription of a large number of protein-coding genes and regulatory RNAs. Intracellular levels of atRA are controlled by the retinol signaling pathway (RSP) that regulates the biosynthesis and catabolism of atRA to maintain physiological levels. Chemicals that interfere with the RSP can cause abnormal intracellular levels of atRA and therefore are potential developmental toxicants. To assess compounds for the potential adverse effect on embryonic development through interfering with retinol signaling, a cell-based RARE luciferase reporter gene assay was used. C3RL4 cell line (OARSA/CFSAN/FDA, Laurel, MD) was used to screen Tox21 10K compound library for identifying inhibitors of the RSP.
# Tox21 Assay Protocol Summary:
# C3RL4 cells were seeded at 1,000/well in 4 uL of assay medium into white solid 1,536-well tissue culture plates (Greiner Bio-One North America Inc. Monroe, NC) using a Multidrop Combi (Thermo Scientific, Waltham, MA) dispenser. After incubation at 37 C and 5% CO2 for an overnight, 23 nL of compounds dissolved in DMSO, positive control or DMSO only were transferred by a Pintool station (Kalypsys, San Diego, CA). One ul of 1 uM (final concentration) of Retinol was added right after the compound addition by using a Flying Reagent Dispenser (FRD) (Aurora Discovery, San Diego, CA). After 6 hr incubation at 37 C and 5% CO2, 5 uL of Amplite Luciferase reagent (AAT Bioquest Inc. Sunnyvale, CA) was added to each assay plate using an FRD. Luminescence was quantified on a ViewLux plate reader (PerkinElmer, Waltham, MA) after 30 min incubation at room temperature.
# On the % scale 0 is the no-effect control and ±100 the full control effect; potency means the concentration at half of the fitted maximal effect.
Structure (SMILES),"activity, negative = inhibition",Potency
C1C2OC2C2C1C1CC2C2OC12 (stereo not given),56.9%,–
NC1CCN(c2cccc(Cl)n2)CC1,-5.32% [at 42.5 µM],–
CCOC(=O)Cn1c(=O)sc2cccc(Cl)c21,-13.1%,–
C[C@H]1O[C@@H](n2cc(F)c(=O)[nH]c2=O)[C@H](O)[C@@H]1O,13% [at 42.5 µM],–
CCCCCC[C@@H](CCC)C(=O)O,-3.93% [at 42.5 µM],–
COCCOC(=O)CC#N,10.9%,–
CCCCCCCCCCCCCCC,-1.7%,–
C1=C\CC/C=C\CC/C=C\CC/1,7.99%,–
O=[N+]([O-])c1ccc(Oc2ccc([N+](=O)[O-])cc2)cc1,32.2%,–
COc1ccc(NC(C)=O)cc1,61.7%,–
c1cc(CN2CCCCC2)cc(OCCCNc2nc3ccccc3s2)c1,2.46% [at 42.5 µM],–
Oc1cc(O)c2c(c1)O[C@H](c1ccc(O)c(O)c1)[C@H](O)C2,16.7% [at 42.5 µM],–
CC(C)(C)N(CCO)CCO,20.3%,–
CCOC(=O)Nc1ccc2c(c1)N(C(=O)CCN1CCOCC1)c1ccccc1S2,-9.16% [at 42.5 µM],–
Cc1ccccc1Br,23.9%,–
Cc1nc(-c2ccc(OCC(C)C)c(C#N)c2)sc1C(=O)O,-51.9% [at 42.5 µM],–
CNc1ncnc2nc[nH]c12,-14.5%,–
NC(=O)c1ncn([C@@H]2O[C@H](CO)[C@@H](O)[C@H]2O)c1O,306% [at 42.5 µM],–
COC(=O)C1=C(C)NC(C)=C(C(=O)OCC(C)=O)C1c1ccccc1[N+](=O)[O-] (stereo not given),8.48% [at 42.5 µM],–
CC(C)(C)C(=O)/C=C/c1ccc(Cl)cc1,13.4%,–

Structure (SMILES),"activity, negative = inhibition",Potency
Cc1onc(-c2ccccc2)c1-c1ccc(S(N)(=O)=O)cc1,-12.5% [at 42.5 µM],–
N#CCc1ccccc1[N+](=O)[O-],-9.7%,–
COc1ccc2cc(C=O)ccc2c1,54.1% [at 42.5 µM],–
CCO[Si](C)(OCC)OCC,-2.53%,–
Oc1ccc2c(c1)OC[C@@H](N1CCC(O)(c3ccc(F)cc3)CC1)[C@H]2O,153% [at 42.5 µM],–
NC(=O)Nc1nc2ccccc2[nH]1,5.09%,–
COc1ccc(COC=O)cc1,11.1%,–
COC(=O)c1ccc(C(=O)OC)c(C(=O)OC)c1,10.2%,–
CCCCCCOC(=O)CC(CC(=O)OCCCCCC)(OC(=O)CCC)C(=O)OCCCCCC,9.76%,–
Cn1ccc2cc3c(cc21)CCN3C(=O)Nc1cccnc1,169% [at 19 µM],–
O=C(O)C(O)[C@H](O)[C@@H](O)[C@H](O)[C@H](O)CO (stereo not given in full),-2.1%,–
CCCCC1CCCCC(=O)O1 (stereo not given),2.41%,–
c1ccc(SCCSc2ccccc2)cc1,115%,–
CCN1CCCC1CNC(=O)c1cc(S(N)(=O)=O)ccc1OC (stereo not given),-11.8%,–
COc1ccc(N=[N+]([O-])c2ccc(OC)cc2)cc1,3.11%,–
C=C(C)C(=O)OCCC(C)OC(=O)C(=C)C (stereo not given),-1.11%,–
CCCC=O,-20.1%,–
O=C(O)Cc1cc(I)c(Oc2cc(I)c(O)c(I)c2)c(I)c1,–,42.4 µM (active)
CC(C)COC(=O)C(C)C,53.2%,–
Cc1c(C)n(CCN(C)C)c2ccc(C(=O)OCCN(C)C)cc12,23.3% [at 42.5 µM],–
